In PubChem BioAssay (EPA / NIEHS) one finds outcome and AC50 data, which are given here for 12 compounds.

Inconclusive results are not listed. Calls of active or inactive are those of the source. The calls were made as follows: active = hit-call score of the fitted dose curve at least 0.9, where 1 is the maximum; inconclusive = response in the unintended direction; inactive = score below 0.9.

This test deals with human NIMA (Never In Mitosis Gene A)-Related Kinase 2 (NEK2), NEK2 (gene 4751) (UniProt P51955). Briefly: NVS_ENZ_hNEK2: NovaScreen (NVS) Enzymatic Assay for human NIMA (Never In Mitosis Gene A)-Related Kinase 2 (NEK2) (AID 2283188). The protocol: NVS_ENZ_hNEK2 is a biochemical, single-readout assay that uses extracted gene-proteins in a cell-free assay. Measurements were taken 1 hour after chemical dosing in a 384-well plate.NVS_ENZ_hNEK2 is one of one assay component(s) measured or calculated from the NVS_ENZ_hNEK2 assay. It is designed to make measurements of enzyme activity, a form of enzyme reporter, as detected with fluorescence intensity signals by Fluorescence and electrophoretic mobility shift technology.Data from the assay component NVS_ENZ_hNEK2 was analyzed into 1 assay endpoint. This assay endpoint, NVS_ENZ_hNEK2, was analyzed in the positive analysis fitting direction relative to DMSO as the negative control and baseline of activity. Using a type of enzyme reporter, loss-of-signal activity can be used to understand changes in the enzymatic activity as they relate to the gene NEK2. Furthermore, this assay endpoint can be referred to as a primary readout, because this assay has produced multiple assay endpoints where this one serves a enzymatic activity function. To generalize the intended target to other relatable targets, this assay endpoint is annotated to the kinase intended target family, where the subfamily is serine/threonine kinase.
Sequence of human NIMA (Never In Mitosis Gene A)-Related Kinase 2 (NEK2), NEK2 (gene 4751) (P51955 whole entry, looked up): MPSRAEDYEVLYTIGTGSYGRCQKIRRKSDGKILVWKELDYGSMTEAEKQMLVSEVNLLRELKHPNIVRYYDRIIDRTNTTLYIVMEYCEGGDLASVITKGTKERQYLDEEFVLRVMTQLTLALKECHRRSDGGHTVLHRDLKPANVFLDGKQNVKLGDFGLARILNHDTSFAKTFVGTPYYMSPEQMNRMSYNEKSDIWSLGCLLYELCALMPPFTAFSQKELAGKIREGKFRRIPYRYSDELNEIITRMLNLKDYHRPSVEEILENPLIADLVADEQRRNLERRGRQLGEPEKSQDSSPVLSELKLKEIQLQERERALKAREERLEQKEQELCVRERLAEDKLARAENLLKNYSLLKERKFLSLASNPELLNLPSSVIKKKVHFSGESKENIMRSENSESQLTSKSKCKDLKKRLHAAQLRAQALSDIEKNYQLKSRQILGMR
Binding assays used specific radioligands (tritiated, iodinated) with non-radioactive competitive displacement ligands in agonist or antagonist protocols (as indicated) and various reference compounds and inhibitors to titrate specific binding to receptors and transporters. Most enzyme assays (CYPs, kinases, phosphatases, proteases, HDACs) used recombinant protein and specific substrates (fluorescence mostly, some colorimetric and radioactive) and inhibitors, followed by a biochemical separation of substrate and product. All assays for the biochemical HTS were initially run in duplicate at a single concentration (10 uM for CYP450 assays and 25 uM for all others). […] Each assay was run with positive and negative controls, and concurrent controls on every plate. The follow-up (secondary) screen tested active chemical-pairs in concentration series, as well as a few additional assays not tested in the primary screen, some selected negative inactives, and several cases re-run in the concentration series for confirmatory purposes.
Regarding `c1ccc(C(O[C@@H]2CCCN(CCc3ccc4c(c3)OCO4)C2)c2ccccc2)cc1`, the call was inactive.
With `O=C(O)Cc1cc(I)c(Oc2ccc(O)c(I)c2)c(I)c1`, the call was inactive.
Consider `Cc1ccc2ncccc2c1`, for which the compound was classed as inactive.
In the case of `CCCCC=O`, the compound was called inactive.
As usually defined, the AC50 is the concentration giving half of the maximal activity seen. As for `CN1C(=O)N(c2ccccc2Br)Cc2cnc(Nc3ccc4c(c3)OCC(CO)O4)nc21` (configuration not stated), the concentration at half-maximal activity (AC50) was 2.29 nM (active).
Consider `COc1cc(C(=O)NC2CCN(C)CC2)ccc1Nc1ncc2c(n1)N(C1CCCC1)CC(F)(F)C(=O)N2C`, for which the result was inactive.
For the compound `CC/C(=C(/CC)c1ccc(O)cc1)c1ccc(O)cc1`, the outcome was inactive.
On the same count and under the same terms, in the case of `Cc1nc(-c2ccccn2)ncc1C(=O)Nn1cc(C)c2cc(F)ccc21` it was “inactive”; in that of `O=CCCCC=O`, “inactive”.
Take `CN(C)c1ccc(N=NS(=O)(=O)O)cc1`: the compound was classed as inactive.
The same measure, in the same setting: in the case of `Oc1ccc(C(c2ccc(O)cc2)C(Cl)(Cl)Cl)cc1` it was “inactive”; in that of `CC(C)(C)c1csc(-c2cc3cc(OCc4ccccc4CC(=O)O)ccc3o2)n1`, “inactive”.
